Compound activity from PubChem.
BoNT A protease: inhibitors of Botulinum neurotoxin A light chain protease; multiplex microsphere protease substrate cleavage, flow cytometry; 0.17% of 360,000 active; inhibition, % at 10 µM; AID 588499; also: plate controls were buffer without enzyme for full effect and enzyme alone for no effect
Anthrax LF prot: blocks Bacillus anthracis lethal factor protease | multiplex microsphere protease cleavage assay, LF | inhibition, % at 10 µM | AID 588501 | 0.12% of 360,000 active | P15917; also: plate controls were buffer without enzyme for full effect and enzyme alone for no effect
BoNT F protease: inhibitors of Botulinum neurotoxin F light chain protease; Multiplex microsphere protease cleavage assay, flow cytometry; inhibition, % at 10 µM; 0.22% of 360,000 active; AID 588497; in the data active = inhibition above about 35%, passing the limit was not always enough; inconclusive = no clear call, values can overlap the other calls; also: plate controls were buffer without enzyme for full effect and enzyme alone for no effect
Autofluor counter: compound fluorescence in toxin protease inhibitor counterscreen. compound autofluorescence counterscreen, microsphere flow cytometry; hits give high values. fluorescence intensity (concentration not given with the values). 3.1% of 360,000 active. AID 624483; in the data active = fluorescence intensity above about 16000; inconclusive = no clear call, values can overlap the other calls
SARS 3CLpro inh: SARS-CoV 3CLpro protease inhibition; P0C6X7; recombinant SARS-CoV 3CLpro, quenched FRET peptide cleavage; inhibition, % at 6 µM; 0.14% of 290,000 active; in the data active = inhibition above about 12%
CCHF vOTU inh: blocks the CCHF virus ovarian tumor domain protease | CCHFV vOTU protease, Pep-AMC fluorescence | inhibition, % at 11.5 µM | 0.55% of 370,000 active | AID 651958; in the data active = inhibition above about 30%; also: 0% = vehicle wells with enzyme and 100% = no enzyme wells
Active calls of the source: *; ? = inconclusive; / = no result shown. The list is not random: actives were taken first. Their share in the collection is about 3.9%. Rule as the data show it, unless noted: active = inhibition above about 30%; inconclusive = no clear call, values can overlap the other calls; inactive = below that.

SMILES | BoNT A protease | Anthrax LF prot | BoNT F protease | Autofluor counter | SARS 3CLpro inh | CCHF vOTU inh
COc1cc(C2NC(=O)CCC2[N+](=O)[O-])cc(OC)c1OC (stereo not given) | 0.7 | 6.6 | -4.2 | 3703 | 1.7 | -4.9
CCc1cc(CNC(=O)C2CCC(=O)N(Cc3ccc(Cl)cc3)C2)on1 (stereo not given) | -6.1 | -1.2 | -6.6 | 5468 | 0.4 | -19.8
CCN(CCCNC(=O)CC(C(=O)N1CCc2ccccc21)n1ccnc1)c1ccccc1 (stereo not given) | 6.1 | -12.3 | 5.2 | 18267* | -4.5 | 13.0
COC(=O)c1ccccc1NC(=O)CSc1[nH]c(=O)cc(C)c1C#N | 0.5 | -2.3 | 2.0 | 4483 | 0.9 | -5.9
O=[N+]([O-])c1ccc(Cl)c(/C=N/n2c(-c3ccncc3)n[nH]c2=S)c1 | 4.3 | 37.4* | ? | 4200 | 0.7 | -7.8
Cc1cc(C)nc(N2CCCC(C(=O)NC(C)CCc3ccco3)C2)n1 (stereo not given) | ? | -2.2 | -2.3 | 23504* | 0.9 | -4.7
Cc1nnc(SCCc2ccccc2)[nH]c1=O | ? | 0.5 | 8.1 | 19226* | -1.6 | -7.4
CC(=O)c1cccc(NC(=O)CN(c2ccccc2F)S(C)(=O)=O)c1 | 0.6 | 0.2 | 2.2 | 22974* | 4.7 | -15.0
COc1ccc(NC(=O)c2c(C(F)(F)F)nn(C)c2SCc2ccccc2)cc1 | -1.4 | -1.6 | -3.0 | 16890* | 6.5 | 8.3
COc1ccc(C)cc1NC(=O)CSc1nnc(-c2n[nH]c3c2CCC3)n1N | / | / | / | / | / | 1.9
Cc1csc(SCC(=O)Nc2ccc(Cl)cn2)n1 | 0.5 | 0.8 | -4.4 | 4502 | 1.8 | -2.3
CCCCNC(=O)C[C@H]1C[C@@]2(C(=O)OC)C(=C[C@H](COCc3ccccc3)O[C@@H]2C)N(CCc2ccc(OC)c(OC)c2)C1=O | / | / | / | / | / | 1.7
C=CCN(CC(=O)NCc1ccccc1)C(=O)c1csnn1 | -1.9 | 0.5 | -1.0 | 24034* | 0.4 | -4.9
Cc1ccc(Cl)cc1N(Cc1ccc(C(=O)NCc2cccnc2)cc1)S(=O)(=O)c1ccccc1 | ? | 0.0 | 2.5 | 22366* | 4.0 | -17.7
CC(C)(C)c1ccc(C(CC(=O)O)NC(=O)C23CC4CC(CC(C4)C2)C3)cc1 (stereo not given) | -3.7 | -7.0 | -12.4 | 3176 | 6.5 | -2.8
CCN(CCC(=O)O)c1ccccc1 | 0.1 | -0.1 | -3.2 | 3322 | 4.0 | -4.9
C=CCSc1ncnc2c1oc1nc3c(cc12)COC(C)(C)C3 | -0.1 | 7.0 | 1.0 | 5360 | 5.1 | 6.5
C=C1C(=O)O[C@H]2C[C@H]1[C@@H](OC(C)=O)C/C(C)=C/CC/C(C)=C\CC[C@]2(C)O | 0.4 | -2.7 | -5.0 | 3619 | / | 3.4
COc1cc(/C=C2/C(=O)N(c3ccc(Br)cc3)N=C2C)cc([N+](=O)[O-])c1O | / | / | / | / | -2.4 | /
CCOC(=O)c1nnn(-c2nonc2N)c1CN1CCCCCC1 | 1.3 | -2.4 | 3.6 | 16135* | -2.2 | 7.7
CCSc1nnc2n1C(C)(C)Cc1ccccc1-2 | -0.1 | 0.3 | 1.3 | 2678 | 1.9 | 0.2
O=C(Nc1cccc(Cl)c1)N1CCCC1 | 0.6 | 0.0 | -3.5 | 3709 | -0.1 | 13.0
O=C(CSc1nc2c(c(=O)[nH]1)CCCC2)Nc1ccc(Cl)cc1F | 0.5 | -2.9 | -0.2 | 20550* | -3.5 | 1.1
CC1CCCCC1NC(=O)COC(=O)c1ccc(S(=O)(=O)NCc2ccco2)cc1 (stereo not given) | 4.1 | -7.2 | 6.3 | 21167* | -5.3 | 1.3
O=C(c1ccc(NS(=O)(=O)c2ccc(Cl)c(Cl)c2)cc1)N1CCOCC1 | -1.1 | -1.8 | -11.1 | 5291 | / | -4.1
SMILES | BoNT A protease | Anthrax LF prot | BoNT F protease | Autofluor counter | SARS 3CLpro inh | CCHF vOTU inh
CCCCCCOC(=O)C(C#N)c1nc2ccccc2nc1N1CCOCC1 (stereo not given) | 2.3 | -4.6 | 0.9 | 19713* | -2.1 | 2.5
COc1cccc(C2=NOC(C(=O)Nc3cc(C)on3)C2)c1OC (stereo not given) | -0.5 | -6.0 | 1.9 | 4643 | -3.8 | -3.6
Cc1ccc(NC2=NC(c3ccc(C)cc3)n3c(nc(C)cc3=O)N2)cc1 (stereo not given) | -2.8 | -1.9 | -7.6 | 23058* | 4.7 | -0.4
COc1ccc2nc(NCCO)[nH]c2c1 | 0.7 | -3.9 | 10.8 | 2282 | 6.1 | 8.8
Cc1c2c(nc3nnnn13)CCCC2 | -0.7 | -0.1 | -1.1 | 4393 | -3.3 | -6.0
Cc1cc(Cl)ccc1NC(=O)COC(=O)c1cc([N+](=O)[O-])ccc1N1CCOCC1 | -187.1 | -43.9 | -287.1 | 49183* | / | 5.4
NC(=O)c1cc(NC(=O)CCc2nc3ccccc3s2)cc(C(N)=O)c1 | -3.7 | -20.4 | -33.6 | 4273 | 4.9 | -9.6
N#CC1=C(N)Oc2n[nH]c(-c3ccc(F)cc3)c2C1c1cccc(OC(=O)N2CCOCC2)c1 (stereo not given) | / | / | / | / | 0.3 | 12.3
Cc1ccccc1C1=NCC(=O)N(CC(=O)N2CCCCC2)c2sc(C)c(C)c21 | ? | 0.3 | -2.2 | 22255* | 5.3 | 0.0
COc1cccc(NS(=O)(=O)c2ccc3c(c2)N(C(C)=O)CCO3)c1 | 0.4 | 0.3 | -3.3 | 4214 | -1.0 | 6.3
O=C(NCCCc1ccccc1)c1ccc(CS(=O)Cc2ccccc2Cl)o1 (stereo not given) | -1.1 | 2.3 | 2.7 | 4358 | 3.9 | 15.3
Cc1nnc(SCC(=O)Nc2nc(C(C)(C)C)cs2)s1 | ? | 0.8 | -3.1 | 21050* | 0.3 | 11.2
Cn1nnnc1SCc1c(F)cccc1F | 3.2 | -8.0 | 5.7 | 21178* | 1.7 | -3.6
CCOC(=O)C(Sc1nnc(-c2ccncc2)o1)C(C)=O (stereo not given) | 0.1 | -2.4 | -3.8 | 16214* | -1.0 | 0.2
O=C(Oc1ccc(Br)cc1)C1CCN(C2=NS(=O)(=O)c3ccccc32)CC1 | -0.3 | 0.4 | 5.4 | ? | / | 0.8
CC1CC(C)(C)NC(=S)N1CCC(=O)N1c2ccccc2CC1C (stereo not given) | 0.1 | -4.8 | 2.4 | 3286 | 2.4 | -1.2
COc1cc(C(=O)NCCC(=O)NC(C)C)cc(OC)c1OC | -0.6 | -0.1 | -2.1 | 4420 | -2.9 | -0.1
CCN(CC)CCNC(=O)c1c(C)oc2cc(Br)c(OC)cc12 | 3.6 | -4.5 | 7.2 | 21610* | 8.3 | 0.6
O=C(CSc1nnc(Cc2ccccc2)n1Cc1ccco1)NC1CCCC1 | 0.2 | -0.7 | 0.7 | 11034 | -6.1 | 16.6
N#C/C(=C/c1ccc(Sc2nc3ccccc3[nH]2)o1)c1cccc(F)c1 | -0.3 | -1.5 | -1.8 | 23920* | 0.0 | 2.5
CCOC(=O)c1c(C)[nH]c(C(=O)COC(=O)COc2ccccc2C)c1C | 0.2 | -0.5 | -3.0 | 2053 | -3.6 | 12.2
CCOc1ccc(CCNC(=O)COC(=O)c2cccnc2OCC)cc1OCC | -0.6 | -2.2 | 0.5 | 16322* | -1.8 | -9.7
CCOC(=O)c1[nH]c(C)c(C(=O)N2CCN(c3ccc(F)cc3)CC2)c1C | 3.8 | -2.5 | 2.0 | 21567* | 3.4 | 9.2
CCn1c(Cc2ccccc2)nnc1SCC(=O)Nc1ccc(N)cc1 | 0.1 | -5.9 | -1.1 | 4968 | 3.5 | 3.1
